From PubChem BioAssay
Compounds with a hit are over-represented: about 3.7% of the library has one in this group of screens.
PTHR1 agonist: qHTS for PTHR1 Agonists: Primary Screen; Parathyroid hormone/parathyroid hormone-related peptide receptor (Homo sapiens), Q03431; HEK293 GP2 PTHR1 cells, GloSensor cAMP luminescence, 1 h; Potency, µM (highest dose often 115 µM), without a hit: at the highest dose activation, actives largely listed as activators; 410,000 tested, 0.075% active; AID 743266, 2014; also: potency is read from the fitted curve at half-maximal effect; nearly all actives have a fitted effect of over 55% in size
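HEK-293-derived GP2 cells expressing PTHR1 and a GloSensor cAMP reporter, 3,000/well, plated overnight, given luciferin plus IBMX (each 0.5 mM as added) for 1 h at 37 °C, then compound for 1 h at 37 °C. Luminescence was read after 15 min at room temperature.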
RGS4 inh: Inhibitors of Regulator of G Protein Signaling (RGS) 4: qHTS. Potency, µM (doses to about 114 µM), for the others: at the highest dose activity change, negative = inhibition, actives largely listed as inhibitors. Regulator of G-protein signaling 4 (Homo sapiens), P49798. 390,000 tested, 0.039% active. Transcreener GDP fluorescence polarization, RGS4-accelerated GTP hydrolysis; also: potency is read from the fitted curve at half-maximal effect; % is scaled to controls: 0 for no effect and ±100 for the full control effect; nearly all actives have a fitted effect of over 75% in size
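MLSMR compounds (23 nl, pin-transferred) preincubated 10 min at room temperature with a 500nM (2x) first reagent, then RGS4 at 900nM (2x) plus Transcreener GDP mix added; fluorescence polarization (620/688 nm) read before and after 90 min at 30 °C.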
D3 ag: qHTS of D3 Dopamine Receptor Agonist: qHTS; 410,000 tested, 0.58% active; D3R DiscoveRx beta-arrestin cells, luminescence, 90 min; max activation, %; D(3) dopamine receptor (Homo sapiens), P35462; in the data active = max activation above about 30%; also: 0% is about no effect
Target sequence (P35462 whole entry, looked up): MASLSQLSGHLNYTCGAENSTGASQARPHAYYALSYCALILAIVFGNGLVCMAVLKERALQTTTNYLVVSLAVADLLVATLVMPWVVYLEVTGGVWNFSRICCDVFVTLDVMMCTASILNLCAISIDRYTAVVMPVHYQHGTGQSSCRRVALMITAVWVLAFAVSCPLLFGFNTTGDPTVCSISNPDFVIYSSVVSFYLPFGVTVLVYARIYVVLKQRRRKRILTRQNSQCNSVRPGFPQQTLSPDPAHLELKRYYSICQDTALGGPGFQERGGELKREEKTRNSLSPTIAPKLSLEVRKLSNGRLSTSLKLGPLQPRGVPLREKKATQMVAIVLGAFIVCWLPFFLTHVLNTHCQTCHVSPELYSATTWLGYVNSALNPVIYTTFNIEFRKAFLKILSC
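Cells at 1500/well, incubated overnight, then treated with pinned compounds (dopamine as control) for 90 min at 37 degrees C. DiscoveRx reagent added for 30 - 60 minutes at room temperature; luminescence read.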
B2AR arrestin: qHTS assay of beta-arrestin-biased ligands of beta2-adrenergic receptor; beta-arrestin recruitment to beta2AR, cell-based reporter; Potency, µM (series often up to 46.1 µM), without a hit: top-dose activation, actives largely listed as activators; 330,000 tested, 0.02% active; AID 492947, 2010;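 also: potency is read from the fitted curve at half-maximal effect; 0% = DMSO controls and full agonism = EC100 isoproterenol or metaproterenol; nearly all actives have a fitted effect of over 65% in size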
DRD3 antagonist: qHTS of D3 Dopamine Receptor Antagonist: qHTS; D3R cells, DiscoveRx beta-arrestin luminescence, antagonist mode; active compounds read low; max response, negative = inhibition, %; 360,000 tested, 2.5% active; AID 652054, 2013; in the data active = max response below about -50%; inconclusive = no clear call, values can overlap the other calls; also: % is scaled to controls: 0 for no effect and ±100 for the full control effect
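Cells expressing the human receptor were seeded at 1500 cells/well, incubated overnight at 37 degrees C in 5% CO2, then exposed to library compounds with dopamine controls for 90 minutes at 37 degrees C before luminescent detection.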
BRCA1 expr up: qHTS Assay to Identify Small Molecule Activators of BRCA1 Expression; Potency, µM (highest dose often 46.1 µM), inactives show top-dose activation, most hits filed as activators; 380,000 tested, 1.1% active; MCF7-BRCA1-FFLuc reporter, luminescence, 48 h; response scale: scaled: vehicle 0%, 10 µM genistein 100%; also: potency is read from the fitted curve at half-maximal effect; nearly all actives have a fitted effect of over 80% in size
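48 h compound treatment of MCF7-BRCA1-FFLuc cells (phenol-red free MEM, 37 °C), then 15 min with luciferase substrate and luminescence imaging.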
Active calls of the source: *; i = inactive; ? = inconclusive; nt = not tested or not shown; [ ] = another dose, or the depositor's remark. Unless noted, calls follow the shape of the dose curve; as a rule, active = well fitted curve in the direction sought with a large enough effect; inconclusive = small, poorly fitted or top-dose-only effect, or another doubt; inactive = no such curve, though single readings can be large; an effect the other way counts as inactive or inconclusive.

SMILES	PTHR1 agonist	RGS4 inh	D3 ag	B2AR arrestin	DRD3 antagonist	BRCA1 expr up
COc1ccccc1NS(=O)(=O)c1cc([N+](=O)[O-])ccc1N/N=C/c1c[nH]c2ccccc12	i	2.5%	-15.2	-0.5%	-87.6*	-46.5%
O=c1ccn(Cc2ccccc2)c(=O)n1Cc1ccccc1	?	9.5%	-0.9	-0.2%	-50.1*	-12.8%
CC1(Oc2ccccc2)CCN(Cc2ccc(-c3ccccn3)cc2)C1 (stereo not drawn)	-2.4%	nt	-13.5	nt	-78.7*	8.5%
C=C(CN(C)C)C(=O)c1ccc2c(c1)OCO2	-23.2%	?	-5.9	nt	-54.4*	-87.9%
CCc1ccc(C2C(C(C)=O)=C(C(=O)OC)Nc3nnnn32)cc1 (stereo not drawn)	i	44.9%	-4.9	0.4%	-56.8*	12.9%
CC(=O)NCC1CCCN(Cc2cn(-c3ccccc3)nc2-c2ccc3c(c2)OCO3)C1 (stereo not drawn)	-40.0%	-2.0%	-12.3	0.0%	-10.1	-6.4%
Cc1cc(C)nc(SCc2csc(-c3ccccc3)n2)n1	-40.3%	-25.7%	-1.7	1.0%	?	?
COC(=O)c1ccc(/C=N/NC(=O)c2cccc(F)c2)cc1	-53.9%[57.5 µM]	-48.2%	2.7	-0.4%	-17.2	10µM*
COc1ccccc1NS(=O)(=O)c1cc([N+](=O)[O-])ccc1N/N=C/c1sc(N2CCOCC2)nc1-c1ccccc1	i	5.4%	-16.0	-0.3%	-84.1*	-37.6%
CCOC(=O)C1=CN(CC2CCCCC2)CCC1=O	7.6%	-6.2%	15.0	nt	14.4	16.6%
Cc1cccc(CN2CCN(C3CN(C4CCCC4)S(=O)(=O)C3)CC2)c1 (stereo not drawn)	3.3%	nt	-10.8	nt	?	7.0%
CCc1ccc(OC2(C)CCN(Cc3ccc4c(c3)OCCO4)C2)cc1 (stereo not drawn)	i	nt	-18.1	nt	11.2	-2.7%
O=C(O)c1ccc(Cn2nnc3sc4c(c3c2=O)CCCC4)cc1	i	18.0%	-1.6	0.1%	-7.6	7.94µM*
O=C1OC2(c3ccccc31)c1cc(Br)c(O)c(Br)c1Oc1c2cc(Br)c(O)c1Br	nt	nt	1.1	nt	nt	nt
O=C(N/N=C/c1cc(Br)cc(Br)c1O)c1cccc(S(=O)(=O)N2CCOCC2)c1	-28.0%	3.2%	1.3	-0.1%	-17.8	0.0%
C/C(=C\C(=O)c1cccnc1)Nc1ccc(O)cc1	-18.0%	?	2.8	0.0%	-23.2	?
COc1ccc(CCN2C(=O)/C(=C\c3ccco3)SC2=S)cc1OC	-5.0%	-10.2%	59.0*	0.1%	17.0	-82.1%
O=C(NCc1ccccc1)C(=O)NCC(c1ccco1)N1CCN(c2ccccc2F)CC1 (stereo not drawn)	i	-4.2%[11.4 µM]	11.5	-0.2%	1.5	2.5%
COc1cccc(NC(=O)CN(C)C(=O)c2cc(-c3ccco3)nc3ccccc23)c1	i	-31.5%	5.8	-0.2%	19.0	-3.3%
Cc1nn(C(CC(=O)O)C(=O)O)c(C)c1Br (stereo not drawn)	i	-7.7%	41.6*	-0.2%	-22.2	4.3%
CCN(CC)CCOC(=O)c1c(C)oc2ccc(O)cc12	0.6%[57.5 µM]	16.2%	-15.3	-0.4%	-71.6*	-1.4%
COc1ccc(CC(=O)NCc2ccc3c(c2)CCN3C(=O)c2ccc(C)cc2)cc1OC	-35.2%	3.9%	-5.4	nt	nt	nt
Oc1c(Br)cc(Br)cc1/C=N/c1nccs1	-28.8%	?	-23.2	-0.2%	-55.2*	-65.9%
Cc1ccc(C(=O)N2CCN(CCNC(=O)C(=O)Nc3ccc(Cl)cc3)CC2)cc1	-12.7%	-14.3%	-22.3	-1.0%	-61.2*	0.7%
